FBPA Giardia inh: qHTS Assay for Inhibitors of Fructose-1,6-bisphosphate Aldolase from Giardia Lamblia. A8B2U2. purified Giardia FBPA. Potency, µM (doses to about 59.6 µM), most hits filed as inhibitors. 290,000 tested, 0.71% active. AID 2451, 2010; note: nearly all actives have a fitted effect of over 55% in size
Target sequence (A8B2U2 whole entry, looked up): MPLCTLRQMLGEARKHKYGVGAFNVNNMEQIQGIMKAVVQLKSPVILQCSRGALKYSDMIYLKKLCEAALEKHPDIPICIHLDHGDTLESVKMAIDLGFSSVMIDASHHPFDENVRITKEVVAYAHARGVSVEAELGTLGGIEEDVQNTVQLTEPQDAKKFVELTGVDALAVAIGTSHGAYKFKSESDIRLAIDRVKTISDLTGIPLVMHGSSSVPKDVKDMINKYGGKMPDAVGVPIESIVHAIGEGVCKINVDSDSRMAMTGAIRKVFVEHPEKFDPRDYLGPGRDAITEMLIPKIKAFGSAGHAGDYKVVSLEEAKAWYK
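Giardia FBPA (40 nM reagent) was preincubated 10 min at RT with compound (up to 57.5 uM final), then substrate plus GAPDH/TPI/NAD/arsenate coupling system with diaphorase/resazurin was added; resorufin fluorescence (525/598 nm) was read after 20 min.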
Sm TGR block: qHTS Assay for the Inhibitors of Schistosoma Mansoni Peroxiredoxins | purified TGR, DTNB reduction, TNB absorbance 405 nm | Potency, µM (highest dose often 114 µM), actives largely listed as inhibitors | 360,000 tested, 3% active; note: nearly all actives have a fitted effect of over 60% in size
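TGR 20 nM + NADPH 100 uM (dispensed conc.), cpd preinc 15 min RT; start with NADPH (500 uM addition) then DTNB (15 mM addition). Kinetic TNB absorbance, 405 nm filter. Four-parameter Hill fit across titration.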
LmPK inhibitor: qHTS Assay for Inhibitors of Leishmania Mexicana Pyruvate Kinase (LmPK). Q27686. purified LmPK, Kinase-Glo ATP luminescence, 1 h. Potency, µM (highest dose often 57.5 µM), usual class: inhibitors. 290,000 tested, 0.37% active
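Pyruvate kinase activity monitored as ATP production (luciferase luminescence). Conditions: 0.1 nM enzyme, 0.5 mM PEP, 0.1 mM ADP, 1 h, RT; normalized against uninhibited and no-enzyme wells.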
Shiga inhibitor: A qHTS for Small Molecule Inhibitors of Shiga Toxin | Vero cells, Shiga toxin protein synthesis inhibition reporter | inhibition, % at 38.7 µM | 290,000 tested, 9.2% active; in the data active = inhibition mostly above about 28%, no sharp cut-off; inactive = mostly below about 43%
CHX counter: Cycloheximide Counterscreen for Small Molecule Inhibitors of Shiga Toxin | cell reporter, cycloheximide protein synthesis inhibition counterscreen | max response, % | 300,000 tested, 12% active | AID 2314, 2010; in the data active = max response mostly above about 13%, no sharp cut-off; inactive = mostly below about 14%; note: read at 38.3 µM for the half of the compounds with a filed dose
TbPYK inhibitor: qHTS of Trypanosoma Brucei Inhibitors | pyruvate kinase (Trypanosoma brucei), Q57TT1 | TbPYK enzyme, Kinase-Glo Plus ATP luminescence, 45 min | Potency, µM (top dose mostly 76.8 µM), usual class: inhibitors | 410,000 tested, 0.12% active; note: nearly all actives have a fitted effect of over 50% in size
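Readout: single end-point luminescence (Kinase-Glo Plus, 10 min). Reaction conditions were TbPYK/substrate plus 130 uM ADP, 45 min at RT, pH 7.2 TEA buffer. No-enzyme wells served as controls, and data were normalized before concentration-response fitting.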
Large screens that a line does not name were inactive. Only a selection was taken, and hits are over-represented in it overall. Unless noted, calls come from the whole dose curve; as a rule, active = well fitted curve in the direction sought with a large enough effect; inconclusive = small, poorly fitted or top-dose-only effect, or another doubt; inactive = no such curve, though single readings can be large; an effect the other way counts as inactive or inconclusive.

Cc1ccc(C)c(Nc2nc(-c3cccnc3)cs2)c1	Shiga inhibitor 111, CHX counter 24
N#CC1=C(N)Oc2c(c(=O)sc3ccccc23)C1c1ccncc1 (configuration not stated)	CHX counter 20
COC(=O)C1=C(C)NC(=O)/C1=C\c1ccco1	Sm TGR block 25µM
CC(=O)Nc1ccc(SCCN2CC[C@@H](C)CCC2=O)cc1	none (no result: FBPA Giardia inh, LmPK inhibitor, Shiga inhibitor, CHX counter)
O=C(O)CCn1c2ccccc2c2nc3ccccc3nc21	Shiga inhibitor 58, CHX counter 19
COc1ccc(-n2nc(C(=O)Nc3ccc(C(C)=O)cc3)nc2-c2ccccc2)cc1	none (no result: FBPA Giardia inh, LmPK inhibitor, Shiga inhibitor, CHX counter)
CCOC(=O)c1c(C)oc2ncnc(N3CCN(c4ccccc4OC)CC3)c12	none (no result: FBPA Giardia inh, LmPK inhibitor, Shiga inhibitor, CHX counter)
COc1cccc(C(=O)COC(=O)c2cccs2)c1	Shiga inhibitor 76, CHX counter 38 (no result: FBPA Giardia inh)
COc1ccc(-c2noc(N3CCC(C(=O)Nc4ccc(C)c(F)c4)CC3)n2)cc1OC	none (no result: FBPA Giardia inh, LmPK inhibitor, Shiga inhibitor, CHX counter)
Cc1ccc(S(=O)(=O)N2CCCCC2)cc1NC(=O)COC(=O)c1ccccc1F	none
CC(=O)/C(N=Nc1ccc(C(=O)O)cc1[N+](=O)[O-])=C(\C)O	LmPK inhibitor 25µM
CC(=O)Nc1ccc(CN2CCN(CC=C(C)C)C(CCO)C2)cc1 (configuration not stated)	none
CC(=O)N1CCn2c3c(c4cc(C)ccc42)CCCC31 (configuration not stated)	none
CNC(=S)N(C1=NCC(c2ccc([N+](=O)[O-])cc2)S1)c1ccccc1 (configuration not stated)	Shiga inhibitor 55.5, CHX counter 38.9
O=C1CCCN1CCC1CCN(C2CC(=O)N(Cc3ccc(N4CCCC4=O)cc3)C2=O)CC1 (configuration not stated)	Sm TGR block 18µM
CC1CCN(CCCOc2ccc(Br)cc2Cl)CC1	FBPA Giardia inh inconclusive, Shiga inhibitor 29, CHX counter 22
NC(=O)c1ccccc1NC(=O)Nc1cccc(Cl)c1Cl	none
CCOC(=O)c1c(C)[nH]c(C(=O)C(C)Sc2ccc(Cl)cc2)c1C (configuration not stated)	CHX counter 19 (no result: FBPA Giardia inh)
O=C(Nc1nc2c(F)cc(F)cc2s1)c1ccccn1	LmPK inhibitor inconclusive, Shiga inhibitor 95, CHX counter 35
Cc1cnc(CNc2nc(-c3ccc(N(C)C)cc3)nc3ccccc23)cn1	none (no result: Sm TGR block, LmPK inhibitor, Shiga inhibitor, CHX counter, TbPYK inhibitor)
CC(=O)c1ccc(OCC(=O)Nc2ccc(N3CCCCC3)cc2)cc1	none (no result: FBPA Giardia inh, LmPK inhibitor, Shiga inhibitor, CHX counter)
CC(=O)c1ccc(NS(=O)(=O)c2cc3[nH]c(=O)c(=O)[nH]c3cc2C)cc1	none (no result: FBPA Giardia inh, LmPK inhibitor, Shiga inhibitor, CHX counter)
COc1ccc2oc(C(=O)NN3C(C)CCCC3C)c(C)c2c1 (configuration not stated)	none
O=C(Nc1ccc2c(c1)OCO2)c1ccc(Cl)cc1Cl	none (no result: FBPA Giardia inh)
Cc1ccc(NC(=O)Cn2nc(-c3ccco3)ccc2=O)cc1Cl	Sm TGR block 6.3µM
COC(=O)Cn1c(C)nc2c(sc3nc(C)cc(C)c32)c1=O	Shiga inhibitor 111, CHX counter 49
COc1ccc(-n2nnnc2S(=O)(=O)Cc2ccc(C(=O)O)cc2)cc1	Sm TGR block 13µM
CSc1ccc(CCNC(=O)c2ccc(CS(=O)Cc3ccccc3Cl)o2)cc1 (configuration not stated)	none (no result: FBPA Giardia inh)
COC(=O)C1(C(=O)OC)C[C@H]2CON=C2[C@H]1c1ccccc1	none (no result: Sm TGR block, LmPK inhibitor, Shiga inhibitor, CHX counter, TbPYK inhibitor)
COc1c(C)cccc1C(=O)Nc1cccc2ccc(C)nc12	none (no result: FBPA Giardia inh, LmPK inhibitor, Shiga inhibitor, CHX counter)
CCOC(=O)C1CCN(C2CCN(C(=O)c3oc4c(C)c(C)ccc4c3C)CC2)CC1	Shiga inhibitor 82, CHX counter 19 (no result: FBPA Giardia inh)
Cc1cc(C)c2cc(CN(Cc3ccc4c(c3)OCO4)Cc3nnnn3Cc3ccco3)c(=O)[nH]c2c1	Sm TGR block 40µM
COc1ccc(OCc2cc(C(=O)NCc3nc(C)cs3)no2)c(Cl)c1	Shiga inhibitor 98, CHX counter 52 (no result: FBPA Giardia inh)
C/C(=N\NC(=O)C1CC1c1ccccc1)c1cccs1 (configuration not stated)	none
Cc1ccc(Nc2nc(-c3ccc(O)c(O)c3)cs2)nc1	Sm TGR block 5.6µM, Shiga inhibitor 113, CHX counter 62
C/C=C/c1ccc(OCCCCN2C(=O)NC(C)(C)C2=O)c(OC)c1	CHX counter 14
CCOC(=O)c1sc(SCC(=O)Nc2ccc(N(C)C)cc2)nc1N	none
CC(C)Sc1nnc(NC(=O)c2ccc3c(c2)OCO3)s1	Shiga inhibitor 56, CHX counter 24 (no result: FBPA Giardia inh)
Cc1ccc2[nH]c(=O)c(C(c3nnnn3Cc3ccccc3)N3CCc4ccccc43)cc2c1 (configuration not stated)	FBPA Giardia inh inconclusive, Sm TGR block 20µM
Cc1nc2ccccn2c1C(=O)CSc1ccccc1	Shiga inhibitor 38.0, CHX counter 30.5
CCOC(=O)Cn1cc(/C=C(/C#N)C(=O)NC(C)C)c2ccccc21	none
CN(C)c1ccc(/C=C2\C(=O)NC(=O)N(Cc3ccc(F)cc3)C2=O)cc1	Sm TGR block 0.794µM
CCOC(=O)c1c(Cc2ccccc2)c[nH]c1C	Shiga inhibitor 61, CHX counter 31
CCn1c(SCC(=O)c2ccc(Cl)cc2)nnc1C(C)C	Shiga inhibitor 116, CHX counter 34
COC(=O)Cn1c(-c2ccc(OC)cc2)c(-c2ccc(OC)cc2)nnc1=O	Sm TGR block 79µM (no result: Shiga inhibitor)
CC1CC(C)CN(c2oc(-c3ccco3)nc2C#N)C1 (configuration not stated)	CHX counter 13
COc1ccc(O[C@H]2C=C[C@@H](c3ccccc3)O[C@H]2COC(=O)CC/C(C)=N\O[C@@H](C)c2cn([C@H](CO)Cc3ccccc3)nn2)cc1	none (no result: Sm TGR block, LmPK inhibitor, Shiga inhibitor, CHX counter, TbPYK inhibitor)
O=C(NCc1ccco1)/C(=C\c1cccs1)NC(=O)c1cccs1	none
CC(=O)Nc1ccc(S(=O)(=O)N(C)CC(=O)N(C)Cc2sccc2C)cc1	none (no result: FBPA Giardia inh, LmPK inhibitor, Shiga inhibitor, CHX counter)
Cc1ccc(C)c(N2CCN(C(=O)c3cc(C)nc4c3c(C)nn4-c3ccccc3)CC2)c1	none (no result: FBPA Giardia inh, LmPK inhibitor, Shiga inhibitor, CHX counter)
Cc1nc(-c2ccccc2)sc1C(=O)O	Shiga inhibitor 84, CHX counter 31
Cc1ccc2cc(C(c3nnnn3Cc3ccccc3)N3CCc4ccccc43)c(=O)[nH]c2c1 (configuration not stated)	none
CN(c1ccccc1)S(=O)(=O)c1cccc(C(=O)Nc2ccc3c(c2)CCC3)c1	Shiga inhibitor 82, CHX counter 21
O=C(O)CSCC(=O)Nc1ccc(-c2nc3ccccc3s2)cc1	Shiga inhibitor 53.7, CHX counter 35.0, TbPYK inhibitor inconclusive
O=C(Nc1ccncc1)c1ccc2c(c1)OCCO2	Shiga inhibitor 66, CHX counter 31
Cc1ccc2c(=O)cc(C(=O)NCc3ccccc3)oc2c1	none (no result: FBPA Giardia inh, LmPK inhibitor, Shiga inhibitor, CHX counter)
CS(=O)(=O)c1ccc(-c2cn3cc(C(=O)O)ccc3n2)cc1	none
Cc1ccc2[nH]c(=O)c(CN(CCc3ccccc3)C(c3nnnn3Cc3ccco3)C(C)C)cc2c1 (configuration not stated)	Shiga inhibitor 40
Fc1ccc(N2N=C(c3cccs3)CC2c2ccccc2)cc1 (configuration not stated)	none

Screens deposited in PubChem BioAssay by National Center for Advancing Translational Sciences (NCATS).
